Screening results as filed in PubChem BioAssay.
Compounds with a hit are over-represented: about 6.5% of the library has one in this group of screens.
HCMV antiviral: human cytomegalovirus inhibition; HFF cells, HCMV-luciferase reporter, 72 h; stronger effect = lower value; activity change, negative = inhibition, % at 57.5 µM; hit rate 4.5% among 410,000; in the data active means activity change below about -60%; inconclusive means no clear call, values can overlap the other calls; inactive means above about -39%
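Inhibition of viral replication was scored as loss of reporter luminescence in HFFs infected with HCMV-luciferase (MOI 1 PFU/cell) for 72 h; compounds tested at 2 doses, normalized to buffer and Salinomycin controls.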
VACV Venus inh: inhibitors of vaccinia virus (Venus reporter) | Potency, µM (highest dose often 36.5 µM), hits mostly inhibitors | hit rate 0.46% among 330,000 | Vaccinia virus Venus reporter expression, fluorescence | AID 720580; calls by dose curve; tested in A549 cells; further: nearly all actives have a fitted effect of over 30% in size
MARV entry inh: inhibitors of Marburg virus binding or cell entry; Marburg virus pseudotyped entry inhibition, cell reporter; Potency, µM (highest dose often 37.8 µM), usual class: inhibitors; hit rate 1.8% among 300,000; calls by dose curve; tested in HEK293 cells
LASV entry inh: inhibitors of Lassa virus binding or cell entry; Lassa virus pseudotype entry inhibition, cell reporter; AID 540256; Potency, µM (top dose mostly 37.9 µM), hits mostly inhibitors; hit rate 1.2% among 300,000; calls by dose curve; tested in HEK293 cells; further: nearly all actives have a fitted effect of over 50% in size
FMDV inh: foot and mouth disease virus antiviral activity | Potency, µM (top dose mostly 57.9 µM), actives largely listed as inhibitors | FMDV antiviral cell-based qHTS | hit rate 1.2% among 410,000 | AID 1159524; calls by dose curve; tested in HEK293T cells; further: read-out not given here; nearly all actives have a fitted effect of over 45% in size
VACV mCherry inh: vaccinia inhibition (mCherry reporter). AID 720579. hit rate 0.63% among 310,000. Vaccinia virus mCherry reporter infection, fluorescence. Potency, µM (titrated, usually from 36.5 µM), most hits filed as inhibitors; calls by dose curve; tested in A549 cells; further: nearly all actives have a fitted effect of over 35% in size
Hits are given with their value.

O=C1/C(=C/Nc2ccc3c(c2)OCO3)CCc2ccccc21 was read as HCMV antiviral -62.0, VACV Venus inh inactive, MARV entry inh inconclusive, LASV entry inh 1.41µM, FMDV inh inconclusive and VACV mCherry inh inconclusive.
Screening Cc1ccc(OCCSc2nc3ccc(NC(=O)c4ccc5c(c4)OCO5)cc3s2)cc1 returned HCMV antiviral inactive, VACV Venus inh 11.2µM, MARV entry inh inactive, LASV entry inh inactive, FMDV inh inconclusive and VACV mCherry inh inconclusive.
Cc1ccc(NC(=O)C2CCC(CNS(=O)(=O)c3csc(C(N)=O)c3)CC2)cc1Cl (stereo not drawn) was read as HCMV antiviral inactive, VACV Venus inh inactive, LASV entry inh inactive, FMDV inh inactive and VACV mCherry inh inactive.
`CC(c1nc2ccccc2n1Cc1ccccc1)N1CCCCC1` (stereo not drawn) gave HCMV antiviral -66.8, VACV Venus inh inactive, MARV entry inh inconclusive, LASV entry inh inactive, FMDV inh inconclusive and VACV mCherry inh inactive.
`C=CCN1CCc2cccc3c2C1Cc1ccc(O)c(O)c1-3` (stereo not drawn) gave VACV Venus inh inactive, MARV entry inh 11µM, FMDV inh inactive and VACV mCherry inh inactive.
`CCc1ccc(-n2nc(C)c3c(C)cc(=O)n(CC(=O)NCc4ccc(C)cc4)c32)cc1` gave HCMV antiviral inactive, VACV Venus inh inactive, LASV entry inh inactive, FMDV inh inactive and VACV mCherry inh inactive.
CC(=O)NC(=C(Cl)Cl)S(=O)(=O)c1ccccc1 was read as HCMV antiviral -99, VACV Venus inh 8.9µM, MARV entry inh 10µM, LASV entry inh inconclusive, FMDV inh 22µM and VACV mCherry inh 7.9µM.
`CCOc1ccc(CCN2C(=S)N([C@@H](Cc3ccccc3)CN3CCC[C@@H]3CN3C(=S)NC[C@@H]3Cc3ccc(O)cc3)C[C@@H]2CC(C)C)cc1` gave HCMV antiviral inactive, VACV Venus inh inactive, FMDV inh inactive and VACV mCherry inh inactive.
`COc1ccccc1NC(=O)COc1ccccc1C(=O)Nc1ccccc1` gave HCMV antiviral -93, VACV Venus inh inactive, MARV entry inh inconclusive, LASV entry inh inactive, FMDV inh inactive and VACV mCherry inh inactive.
Screening CCO[C@@H]1OC(C(=O)N2CCN(Cc3ccc4c(c3)OCO4)CC2)=C[C@H](c2coc3ccccc3c2=O)[C@H]1CCCO returned HCMV antiviral -89, VACV Venus inh inactive, FMDV inh inactive and VACV mCherry inh inactive.
Screening COc1ccc(C(O)C(CN2CCOCC2)c2ccccc2)cc1F (stereo not drawn) returned HCMV antiviral inactive, MARV entry inh inactive, LASV entry inh inactive and FMDV inh inactive.
For CC(=O)[C@]12C[C@@H]3CCCN(C(=O)N[C@@H]1c1ccccc1)[C@@H]32 the results were MARV entry inh inactive.
Screening Cc1c(Cl)cccc1NC(=O)Nc1ccc2snnc2c1 returned HCMV antiviral -103.9, VACV Venus inh inconclusive, MARV entry inh inconclusive, LASV entry inh inconclusive, FMDV inh inactive and VACV mCherry inh inconclusive.
COc1ccc(CCCc2nnc(SCC(=O)N/N=C\c3ccc(O)c(OC)c3)o2)cc1C was read as HCMV antiviral inactive, VACV Venus inh inactive, MARV entry inh inconclusive, LASV entry inh inconclusive and FMDV inh 22.4µM.
Screening Cc1ccc(C(C(=O)NC(C)(C)C)N(CC2CCCO2)C(=O)c2csnn2)cc1 (stereo not drawn) returned HCMV antiviral inactive, VACV Venus inh inactive, MARV entry inh inactive, LASV entry inh inactive, FMDV inh inactive and VACV mCherry inh inactive.
Screening COc1cccc2sc(N(Cc3cccnc3)C(=O)Cc3ccccc3)nc12 returned HCMV antiviral inactive, VACV Venus inh inactive, LASV entry inh inactive, FMDV inh inactive and VACV mCherry inh inactive.
`COc1ccc(Cn2c(=O)c3oc4ccccc4c3n(Cc3ccccc3)c2=O)cc1` gave HCMV antiviral inactive, VACV Venus inh inactive, LASV entry inh inactive, FMDV inh inactive and VACV mCherry inh inactive.
CC(=NNC(=S)N1CCN(C2CCCCCC2)CC1)c1ccccn1 was read as HCMV antiviral -96, VACV Venus inh inconclusive, MARV entry inh inconclusive, LASV entry inh 0.28µM, FMDV inh inconclusive and VACV mCherry inh inconclusive.
`N#CC1c2ccccc2C=CN1C(=O)N(c1ccccc1)c1ccccc1` (stereo not drawn) gave HCMV antiviral inactive, VACV Venus inh inactive, MARV entry inh inconclusive, LASV entry inh inconclusive, FMDV inh 31.6µM and VACV mCherry inh inconclusive.
CCC(C)NC(=O)CSc1nc2n[nH]c(C)c2c(=N)n1-c1cc(Cl)ccc1C (stereo not drawn) was read as HCMV antiviral inactive, VACV Venus inh inactive, LASV entry inh inactive, FMDV inh inactive and VACV mCherry inh inactive.
`Cc1ccc(CSc2nnc(SCC(=O)N/N=C/c3c[nH]c4ccccc34)s2)cc1` gave HCMV antiviral -73, VACV Venus inh inactive, MARV entry inh inconclusive, LASV entry inh inconclusive, FMDV inh inactive and VACV mCherry inh inactive.
